Test [1] in a line: optical density shifts of acrAB sulA E. coli – strain DRC41, OD650, 48 h, E. coli filamentation inducer project, primary screen (AID 1152).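 Further: E. coli MC1000 strain DRC41 lacking acrAB efflux pump and sulA.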 To be noted: higher = more signal, called active from +8 up or from −8 down.
Test [2] is described as follows: probe aLefty1 binding on compound microarray – biochemical, small-molecule microarray, 635/667 nm fluorescence, primary screen (AID 1153).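 Further: score merges spot fluorescence with signal-to-noise ratio from the scanned slide images.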 To be noted: higher = more signal.
Test [3] in a line: plasmodial surface anion channel blockers, osmotic lysis – cell-based, P. falciparum Indochina, OD700, 1 h, primary screen (AID 1154). To be noted: P. falciparum Indochina infected RBC osmotic lysis, higher = more signal, called active from +8 up or from −8 down.
A short description of test [4]: plasmodial surface anion channel blockers, osmotic lysis – cell-based, P. falciparum Indochina, OD700, 2 h, primary screen (AID 1155).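 Further: lysis reports solute entry through the parasite surface anion channel PSAC.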 To be noted: P. falciparum Indochina infected erythrocytes, higher = more signal, called active from +8 up or from −8 down.
The nature of test [5]: changes in parasitized red cell lysis, either direction – P. falciparum Indochina, OD700, 3 h, PSAC antagonist project, primary screen (AID 1156). The note with it: P. falciparum-infected erythrocytes, osmotic lysis, higher = more signal, called active from +8 up or from −8 down.
The nature of test [6]: plasmodial surface anion channel blockers, osmotic lysis – cell-based, P. falciparum Indochina, OD700, 18 h, primary screen (AID 1157). The note with it: P. falciparum Indochina infected erythrocytes, osmotic lysis OD700, 18 h; higher = more signal, called active from +8 up or from −8 down.
Test [7] is described as follows: S6 kinase pathway phospho-S6 level changes – cell-based, A549, cytoblot, luminescence, serum-stimulated, primary screen (AID 1158).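 Further: serum-stimulated A549 lung adenocarcinoma cells; signal is phosphorylated S6 detected by cytoblot immunostaining with HRP secondary.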 The note with it: 5 h, higher = more signal.
The target in test [8] is NADPH oxidase 2 (Homo sapiens) (UniProt P04839). The experiment in a line: compounds shifting NOX2 Amplex Red fluorescence – cell-based, HEK293-NOX2, PMA-stimulated, NOX inhibitor project, primary screen (AID 1159). Further: test concentration not given here. The note with it: 45 min, higher = more signal, called active from +8 up or from −8 down.
Test [9] deals with NADPH oxidase 4 (Homo sapiens) (UniProt Q9NPH5). Nature of the test: compounds shifting NOX4 Amplex Red fluorescence – cell-based, HEK293-NOX4, tetracycline-induced, NOX inhibitor project, primary screen (AID 1160). The note with it: HEK293-NOX4, Amplex Red H2O2 fluorescence, 45 min; higher = more signal, called active from +8 up or from −8 down.
Test [10] deals with NADPH oxidase 5 (Homo sapiens) (UniProt Q96PH1). Nature of the test: compounds shifting NOX5 Amplex Red fluorescence – cell-based, HEK293-NOX5, NOX inhibitor project, primary screen (AID 1161). To be noted: HEK293-NOX5, ionomycin, 45 min, higher = more signal.
Test [11] in a line: compound effects on lung adenocarcinoma cell viability – A549, calcein-AM fluorescence, 48 h, basal, profiling panel (AID 1162). Further: test concentration not given here. The note with it: higher = more signal.
A short description of test [12]: compound effects on differentiated 3T3-L1 adipocyte viability – cell-based, 3T3-L1 adipocytes, calcein-AM fluorescence, 48 h, basal, profiling panel (AID 1163). Further: test concentration not given here. The note with it: 3T3-L1 adipocytes viability, higher = more signal.
Test [13] can be described thus: compound effects on hepatocellular carcinoma cell viability – HepG2, calcein-AM fluorescence, 48 h, basal, profiling panel (AID 1164). Further: test concentration not given here. To be noted: higher = more signal.
Test [14] in a line: compound effects on multiple myeloma cell viability – MM1S, calcein-AM fluorescence, 48 h, basal, profiling panel (AID 1165).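 Further: viability of MM1S multiple myeloma cells under basal unstimulated conditions; test concentration not given here.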 To be noted: higher = more signal.
The nature of test [15]: calcein-AM signal in unstimulated myeloma cells – cell-based, calcein-AM fluorescence, 48 h, PK04 Diversity Set, profiling panel (AID 1166).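 Further: cells grown under basal conditions without added stimulus; test concentration not given here.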 The note with it: RPMI8226 myeloma viability, higher = more signal.
Test [16] can be described thus: JC-1 mitochondrial signal, unstimulated HepG2 cells – cell-based, JC-1 fluorescence, 24 h, 100 nL compound, profiling panel (AID 1167). Further: test concentration not given here. To be noted: HepG2 mitochondrial potential, higher = more signal.
Test [17] in a line: JC-1 mitochondrial signal, unstimulated adipocytes – cell-based, JC-1 fluorescence, 3T3-L1 adipocytes, 24 h, 100 nL compound, profiling panel (AID 1168). Further: test concentration not given here. To be noted: JC-1 mitochondrial fluorescence, higher = more signal, called active from +8 up or from −8 down.
Test [18] can be described thus: JC-1 mitochondrial signal, unstimulated myeloma cells – cell-based, JC-1 fluorescence, RPMI8226, 24 h, 100 nL compound, profiling panel (AID 1169). Further: test concentration not given here. To be noted: JC-1 mitochondrial potential fluorescence, higher = more signal.
Test [19] is described as follows: JC-1 mitochondrial signal, unstimulated MM1S myeloma – cell-based, JC-1 fluorescence, 24 h, 100 nL compound, profiling panel (AID 1170). Further: test concentration not given here. To be noted: MM1S mitochondrial potential, higher = more signal.
Test [20] is described as follows: resazurin metabolic signal in A549 cells – cell-based, resazurin fluorescence, 24 h, PK04 Diversity Set, profiling panel (AID 1171). Further: test concentration not given here. The note with it: A549 viability, higher = more signal, called active from +8 up or from −8 down. A general note: Resazurin is reduced to fluorescent resorufin, in cell work by metabolically active cells.

The source made the active and inactive calls.

NADPH oxidase 4 (Homo sapiens), sequence (Q9NPH5 whole entry, looked up): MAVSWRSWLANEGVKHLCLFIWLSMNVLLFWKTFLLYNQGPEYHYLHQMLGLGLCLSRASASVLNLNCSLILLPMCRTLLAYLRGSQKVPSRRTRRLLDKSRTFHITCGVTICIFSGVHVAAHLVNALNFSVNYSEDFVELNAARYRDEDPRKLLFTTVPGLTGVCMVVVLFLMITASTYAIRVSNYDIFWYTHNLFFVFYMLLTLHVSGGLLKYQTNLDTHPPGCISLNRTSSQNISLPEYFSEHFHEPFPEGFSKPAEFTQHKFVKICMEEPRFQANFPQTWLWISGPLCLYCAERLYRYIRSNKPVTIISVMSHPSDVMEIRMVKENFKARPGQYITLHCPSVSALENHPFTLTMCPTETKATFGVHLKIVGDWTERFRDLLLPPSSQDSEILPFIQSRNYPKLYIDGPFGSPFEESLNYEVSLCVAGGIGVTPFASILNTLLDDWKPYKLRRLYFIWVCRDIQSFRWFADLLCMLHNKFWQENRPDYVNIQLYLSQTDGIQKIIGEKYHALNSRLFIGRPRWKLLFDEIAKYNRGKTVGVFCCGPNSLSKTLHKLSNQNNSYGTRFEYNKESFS
NADPH oxidase 5 (Homo sapiens), sequence (Q96PH1 whole entry, looked up): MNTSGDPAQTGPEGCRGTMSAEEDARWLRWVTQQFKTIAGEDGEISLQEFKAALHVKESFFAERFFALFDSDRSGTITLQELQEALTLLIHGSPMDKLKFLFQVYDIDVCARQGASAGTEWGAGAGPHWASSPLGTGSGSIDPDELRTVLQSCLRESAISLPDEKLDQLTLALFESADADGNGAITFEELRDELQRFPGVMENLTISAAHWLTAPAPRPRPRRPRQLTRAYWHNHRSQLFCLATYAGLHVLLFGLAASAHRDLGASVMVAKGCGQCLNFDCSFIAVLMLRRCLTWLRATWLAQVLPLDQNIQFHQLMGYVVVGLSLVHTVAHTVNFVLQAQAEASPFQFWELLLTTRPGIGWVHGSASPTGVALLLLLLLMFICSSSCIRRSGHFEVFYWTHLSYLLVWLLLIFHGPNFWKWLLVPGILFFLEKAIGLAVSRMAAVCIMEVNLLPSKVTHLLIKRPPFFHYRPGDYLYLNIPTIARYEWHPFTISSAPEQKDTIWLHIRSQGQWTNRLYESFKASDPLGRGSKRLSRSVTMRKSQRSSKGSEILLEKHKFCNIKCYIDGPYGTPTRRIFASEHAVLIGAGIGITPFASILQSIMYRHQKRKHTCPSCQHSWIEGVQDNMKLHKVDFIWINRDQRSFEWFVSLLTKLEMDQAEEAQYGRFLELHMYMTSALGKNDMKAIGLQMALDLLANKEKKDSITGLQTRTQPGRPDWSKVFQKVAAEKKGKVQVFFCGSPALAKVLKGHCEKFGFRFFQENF
NADPH oxidase 2 (Homo sapiens), sequence (P04839 whole entry, looked up): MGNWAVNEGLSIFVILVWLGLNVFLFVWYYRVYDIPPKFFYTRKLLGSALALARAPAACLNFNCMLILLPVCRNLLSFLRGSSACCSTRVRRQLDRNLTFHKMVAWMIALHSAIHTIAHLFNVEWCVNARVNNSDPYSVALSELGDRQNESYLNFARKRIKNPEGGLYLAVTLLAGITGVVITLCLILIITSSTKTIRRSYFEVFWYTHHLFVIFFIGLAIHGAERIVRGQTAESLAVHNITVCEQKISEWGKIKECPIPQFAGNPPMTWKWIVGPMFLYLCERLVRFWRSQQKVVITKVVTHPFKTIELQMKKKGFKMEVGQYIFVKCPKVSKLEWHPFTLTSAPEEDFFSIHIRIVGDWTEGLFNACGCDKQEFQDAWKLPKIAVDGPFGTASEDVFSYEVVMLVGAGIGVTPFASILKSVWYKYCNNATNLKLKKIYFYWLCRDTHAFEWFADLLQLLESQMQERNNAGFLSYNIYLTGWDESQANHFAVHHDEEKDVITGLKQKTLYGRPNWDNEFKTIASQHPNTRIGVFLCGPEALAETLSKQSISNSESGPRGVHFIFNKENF

Take `CC(C)[C@H]1NC(=O)[C@@]23C(=O)N[C@@H](Cc4ccccc4)C2[C@H](C)[C@@]2(C)O[C@H]2C3/C=C/C/C=C\CNC(=O)[C@H](Cc2ccccc2)NC1=O` (stereo not given in full): the z-score is -0.306 (inactive) in test [1]; 1.48 (inactive) in test [3]; 0.491 (inactive) in [4]; 0.137 (inactive) in test [5]; 0.476 (inactive) in [6]; -0.324 in test [7]. The z-score is 0.155 (inactive) in test [8]; 1.05 (inactive) in test [9]; 1.1 in test [10]; 0.716 in test [11]; -0.144 in test [12]; 0.42 in test [13]. The z-score in test [14] was -1.08; in test [15], -1.39; in test [16], 0.5; in [17] it was -0.769 (inactive); in test [18] it was -0.132; in [19] it was 0.623. In test [20], the z-score is -0.739 (inactive). Moreover, the composite z-score in test [2] came to 0.284.
Consider `CN1C(=O)C2C=CC(C(O)c3ccc(F)cc3)N(NC(=O)OC(C)(C)C)C2C1=O` (stereo not given), for which the z-score in test [1] was -1.73 (inactive); in [3] it was -0.468 (inactive); in test [4], 0.477 (inactive); in test [5], 0.008 (inactive); in test [6], 0.901 (inactive); in test [7] it was -1.28. The z-score in test [8] was -0.46 (inactive); in test [9], -0.56 (inactive); in test [10] it was -0.481; in [11], -0.834; in [12], -0.528; in test [13], 0.0643. Also, the z-score is -2.82 in test [14]; -0.0542 in test [15]; -0.8 in [16]; -0.517 (inactive) in [17]; 0.247 in test [18]; 1.3 in test [19]. Further, in test [20], the z-score is -1.18 (inactive). Besides, the composite z-score in test [2] was 0.101.
Regarding `COCC(=C=CC[C@@H](O)c1ccc(OCCO)cc1)CCO`, the z-score is 1.15 (inactive) in [1]; 6.19 (inactive) in test [3]; 0.492 (inactive) in [4]; 1.32 (inactive) in test [5]; 0.381 (inactive) in test [6]; 0.357 in test [7]. Further, the z-score in test [8] is -2.03 (inactive); in test [9] it was -0.406 (inactive); in [10], -0.727; in [11], 1.46; in test [12], 0.376; in test [13] it was 0.875. Besides, the z-score in [14] was 0.676; in [15], 0.786; in [16] it was 1.32; in [17], 0.87 (inactive); in test [18] it was -0.756; in [19] it was -1.1. Further, the z-score in [20] is 1.12 (inactive). The compound also had a composite z-score in [2] of 0.0391.
In the case of `NCCCCCNC(=O)[C@@H]1C[C@@H]2C(=O)N3CCC[C@H]3C(=O)N2[C@@H]1c1ccc(O)cc1`, the z-score in [1] was 0.524 (inactive); in test [3] it was 1.9 (inactive); in [4], 0.106 (inactive); in test [5], -0.696 (inactive); in test [6] it was 0.277 (inactive); in test [7], -0.596. The z-score in test [8] was 0.105 (inactive); in test [9], -1.53 (inactive); in test [10] it was 0.0464; in test [11], 0.389; in test [12], 0.485; in [13], 0.2. In addition, the z-score in [14] is -0.42; in test [15], 0.209; in [16], -0.0437; in [17], -0.645 (inactive); in test [18], -0.175; in test [19] it was 0.73. The z-score in [20] is -0.234 (inactive). In addition, the composite z-score in test [2] is 1.08.
Consider `C=C(/C(=C/C[C@@H](OC(C)=O)c1ccc(OCCO)cc1)c1cc(C(=O)OC)ccc1OC)C(C)C`, for which the z-score in test [1] is -0.2 (inactive); in test [3] it was 8.16 (active); in test [4], 1.11 (inactive); in [5] it was 1.24 (inactive); in test [6] it was 0.774 (inactive); in test [7], -0.219. In addition, the z-score in test [8] is -0.323 (inactive); in test [9], -0.645 (inactive); in test [10], -1.87; in [11] it was 0.679; in test [12], -0.345; in [13] it was 0.747. Further, the z-score in test [14] is -1.83; in test [15], -0.385; in [16] it was 0.149; in [17] it was -0.852 (inactive); in test [18] it was -0.799; in test [19], -0.8. Moreover, the z-score in [20] was 0.627 (inactive). Besides, the composite z-score in [2] was 0.0794.
As for `CC(C)N1CC=CC23O[C@@H]4/C=C\CCCOC(=O)C4[C@H]2C(=O)N(CCCCCCO)[C@@H]3C1=O` (stereo not given in full), the z-score in [1] is 2.15 (inactive); in test [3], 0.904 (inactive); in [4], 0.0039 (inactive); in [5], 0.622 (inactive); in [6] it was 0.133 (inactive); in test [7], 0.842. The z-score in [8] is 1 (inactive); in [9], 0.105 (inactive); in [10], 1.92; in [11], 1.46; in test [12], -0.377; in [13], 0.922. Besides, the z-score in test [14] was 1.49; in test [15] it was 0.0006; in test [16], 1.14; in test [17] it was -0.0751 (inactive); in [18] it was -0.659; in test [19], 1.23. In [20], the z-score was 1.51 (inactive). The composite z-score in [2] is 0.248.
As to `COc1cc(C(O)C2C=CC3C(=O)N(Cc4ccccc4)C(=O)C3N2n2cnnc2)cc(OC)c1OC` (stereo not given), the z-score in test [1] is 1.31 (inactive); in test [3], 1.15 (inactive); in test [4], -0.129 (inactive); in [5], -0.666 (inactive); in [6], -1.04 (inactive); in test [7] it was 0.866. For the same compound, the z-score in test [8] was 1.24 (inactive); in test [9], -0.564 (inactive); in test [10], -0.665; in test [11], 1.39; in test [12], -0.356; in test [13], 1.67. Also, the z-score in test [14] is 0.599; in test [15] it was 1.46; in [16], 0.576; in test [17], 0.328 (inactive); in test [18], 0.251; in test [19] it was 0.588. The z-score in test [20] was -0.538 (inactive). In [2], this compound showed a composite z-score of 0.431.
With `[N-]=[N+]=Nc1ccccc1C[C@]1(C(=O)NCc2ccccc2)COC(c2ccc(OCCCO)cc2)=N1`, the z-score in test [1] is 0.325 (inactive); in test [3] it was 30.8 (active); in test [4], 30.8 (active); in test [5], 3.25 (inactive); in test [6], 3.49 (inactive); in test [7], -0.351. The z-score in test [8] is -3.07 (inactive); in test [9], -1.03 (inactive); in [10] it was -1.91; in test [11], -0.827; in [12] it was -0.143; in [13] it was -1.65. Moreover, the z-score was -3.58 in test [14]; -4.42 in test [15]; 0.789 in [16]; 0.443 (inactive) in test [17]; -1.17 in [18]; -2.33 in [19]. In addition, the z-score in [20] is -1.41 (inactive). Also, the composite z-score in test [2] was -0.442.

The values above are taken from PubChem BioAssay.
